ELG1 DNA repair: qHTS screen for small molecules that inhibit ELG1-dependent DNA repair in human embryonic kidney (HEK293T) cells expressing luciferase-tagged ELG1; HEK293T ELG1-luciferase reporter, luminescence, 16 h; DNA damage induced by 5-fluorouridine; Potency, µM (series often up to 46.1 µM), without a hit: at the highest dose activity change, negative = inhibition, actives largely listed as inhibitors; AID 504467, 2011; 2.3% of 330,000 active; note: potency is the fitted concentration of half-maximal effect; nearly all actives have a fitted effect of over 55% in size
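Luminescence from the luciferase reporter, measured 30 min after ONE-Glo reagent at room temperature, was the read-out. Beforehand, 2,000 cells per well were exposed for 16 hr at 37 °C to 5-fluorouridine together with compound or vehicle.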
HT1080NT lethal: qHTS for induction of synthetic lethality in tumor cells producing 2HG: qHTS for the HT-1080-NT fibrosarcoma cell line; AID 686970, 2013; Potency, µM (highest dose often 46.1 µM), for inactives: at the highest dose activity, negative = less viability, actives largely listed as cytotoxic; 1.6% of 360,000 active; HT-1080-NT fibrosarcoma viability, CellTiter-Glo ATP luminescence, 48 h;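 note: NT is the 2HG producing partner of a matched IDH1 knockdown line; potency is the fitted concentration of half-maximal effect; 0% = DMSO-treated cells and -100% = media-only wells without cells; nearly all actives have a fitted effect of over 55% in size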
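Viability of the 2HG-overproducing fibrosarcoma line after 48 hours of compound exposure at 37 degrees C was determined by luminescence with CellTiter-Glo, and concentration-effect curves were then fitted and categorized.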
IL1B secr inh: qHTS for Inhibitors of Inflammasome Signaling: IL-1-beta AlphaLISA Primary Screen; THP-1 LPS/ATP IL-1B secretion, AlphaLISA, 16 h; stronger effect = lower value; 4.7% of 360,000 active; activity change, % at 57.5 µM; in the data active = activity change below about -50%; inconclusive = mostly about -30% to -49%
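Secreted IL-1B measured by AlphaLISA bead assay after 16 h compound exposure of THP-1 cells; compounds (final up to 57.5 uM) added 1 h before LPS (250 ng/mL) and ATP (1.25 mM) stimulation; lower signal means less secretion.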
HT1080 IDH1KD tx: qHTS for induction of synthetic lethality in tumor cells producing 2HG: qHTS for the HT-1080-IDH1KD cell line | HT-1080 IDH1 knockdown viability, ATP luminescence, 48 h | Potency, µM (titrated, usually from 46.1 µM), without a hit: at the highest dose activity, negative = toxicity, actives largely listed as cytotoxic | 2% of 360,000 active | AID 686971, 2013;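 note: potency is the fitted concentration of half-maximal effect; 0% = DMSO wells and -100% = cell-free medium wells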
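HT-1080-IDH1KD cells (IDH1 knocked down), 750/well in RPMI with 5% FBS, treated with compound 48 h at 37 degrees C. Viability by CellTiter-Glo luminescence, normalised to DMSO and no-cell wells; concentration-response curves classed.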
DT40 TDP1 CPT: qHTS for Inhibitors of human tyrosyl-DNA phosphodiesterase 1 (TDP1): qHTS in cells in presence of CPT; chicken DT40 Tdp1-/-;hTDP1 cells + 20 nM CPT, ATP luminescence, 48 h; Potency, µM (series often up to 46.2 µM), inactives show at the top dose activity change, negative = growth inhibition, usual class: inhibitors; 12% of 420,000 active; AID 686979, 2013; note: potency is the fitted concentration of half-maximal effect; nearly all actives have a fitted effect of over 55% in size
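Chicken DT40 Tdp1-/- cells stably complemented with human TDP1 were seeded at 400 cells/well in medium containing 20 nM camptothecin, exposed to pin-transferred compounds, and grown at 37 °C for at least 48 hr. Viability was read as ATP luminescence.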
TDP1 cell noCPT: qHTS for Inhibitors of human tyrosyl-DNA phosphodiesterase 1 (TDP1): qHTS in cells in absence of CPT; DT40 Tdp1-/- hTDP1 cells, no CPT, ATP luminescence, 48 h; Potency, µM (titrated, usually from 46.2 µM), inactives show at the top dose activity change, negative = growth inhibition, actives largely listed as inhibitors; 15% of 420,000 active; AID 686978, 2013; note: potency is the fitted concentration of half-maximal effect; nearly all actives have a fitted effect of over 55% in size
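Camptothecin absent (DMSO only). Human TDP1-complemented DT40 knockout cells, 400 cells/well, 37 °C for minimum 48 hr; ATP measured via CellTiter-Glo, 30 min dark incubation, luminescence.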
Numbers without * were called inactive; ? = inconclusive; . = not tested or not shown. Most compounds without a hit are left out; they make up all but 19% or so of the library. Unless noted, calls come from the whole dose curve; as a rule, active = well fitted curve in the direction sought with a large enough effect; inconclusive = small, poorly fitted or top-dose-only effect, or another doubt; inactive = no such curve, though single readings can be large; an effect the other way counts as inactive or inconclusive. Unless noted, % is set by controls: 0 for no effect and ±100 for the full control effect.

SMILES	ELG1 DNA repair	HT1080NT lethal	IL1B secr inh	HT1080 IDH1KD tx	DT40 TDP1 CPT	TDP1 cell noCPT
O=C1CC[C@@H](C(=O)N2CSC[C@@H]2C(=O)Nc2cccc(C(F)(F)F)c2)N1	.	10.4%	8.3	2.3%	-5.8%	3.9%
COc1cc(CN2CCC(C(=O)NC(c3ccc(-c4ccccc4)cc3)c3cnccn3)CC2)cc(OC)c1 (stereo unspecified)	.	23.1µM*	-53.1*	23.1µM*	9.2µM*	23.1µM*
CC1CCC(Nc2nc3c(-c4cccc(C(F)(F)F)c4)nnn3c3ccccc23)CC1 (stereo unspecified)	.	.	.	.	?	29.1µM*
CC1CCCCC12NC(=O)N(CC(=O)Nc1ccc(Cl)c(S(=O)(=O)N3CCOCC3)c1)C2=O (stereo unspecified)	-24.1%	-0.9%	24.3	-0.9%	?	18.4µM*
COc1ccc(-c2nn(-c3ccccc3)cc2/C=C/C(=O)OCC(=O)Nc2ccccc2C#N)cc1	5.8%	-11.8%	3.5	-20.4%	7.31µM*	23.1µM*
O=C(NCCc1ccc(Cl)cc1)C1CCN(C(=O)N2CCOc3ccccc32)CC1	?	-2.1%	-27.2	-0.1%	25.9µM*	23.1µM*
O=C(CSc1nc(=O)n(CCCN2CCOCC2)c2c1CCC2)Nc1ccc([N+](=O)[O-])cc1	?	-7.4%	-18.3	0.6%	-1.0%	-5.5%
N#Cc1c(-c2ccc(Cl)cc2)n(O)c2ccccc12	.	10.3µM*	-54.3*	14.6µM*	3.26µM*	3.26µM*
O=C1C(SCCO)=C(SCCO)C(=O)c2ccccc21	?	-84.3%	-54.4*	?	0.0517µM*	0.164µM*
CCn1cc(C(=O)O)c(=O)c2cc(F)c(N3CCN(S(=O)(=O)c4ccc(Br)cc4)CC3)cc21	-6.3%	.	.	.	.	.
CCOC(=O)N1CCN(C(=S)Nc2cc(S(=O)(=O)N3CCOCC3)ccc2Cl)CC1	?	2.6%	-11.0	-12.6%	?	18.4µM*
Cc1cc(=O)[nH]c(N/N=C/c2c[nH]c3ccccc23)n1	?	1.3%	14.2	-2.2%	?	?
COc1cc(C(=O)Nc2sc3c(c2C(=O)O)CCC(C)C3)cc(OC)c1OC (stereo unspecified)	2.91µM*	-14.6%	6.4	-16.0%	-26.8%	-11.9%
CC1CCc2onc(C(=O)N3CCN(c4ccccc4)CC3)c2C1 (stereo unspecified)	.	.	.	.	-29.7%	-30.0%
O=C(c1nc2ccccn2c1CN1CCC(Cc2ccccc2)CC1)N1CCCC1	12.9%	-4.1%	-6.2	2.9%	?	23.1µM*
O=C1NC(Cc2ccc(O)cc2)c2nc3ccc(F)cc3c(=O)n2-c2ncccc21 (stereo unspecified)	.	-14.5%	35.6	-13.8%	-2.6%	?
CCOC(=O)c1c(NC(=O)CCCOc2ccc(C)cc2)sc2c1CCC(C)C2 (stereo unspecified)	.	.	.	.	-1.8%	-0.7%
CCOc1ccccc1N(C(=O)c1snc(C(N)=O)c1N)C(C(=O)NCc1ccccc1)c1ccc(O)cc1 (stereo unspecified)	-18.8%	-29.3%	-67.4*	?	23.1µM*	?
CCOc1ccc(-c2cc(C(=O)O)c3ccccc3n2)cc1	?	?	21.0	11.2µM*	?	?
COc1cc(C)c(CN2CCC(Cc3ccccc3)CC2)cc1C	-9.4%	-17.1%	?	-7.1%	?	?
O=c1cc(-c2ccccc2)nc2c(Cl)cc(Cl)cn12	.	5.5%	19.1	3.4%	-5.5%	?
CCOC(=O)c1cc(-c2ccc(C)cc2)n(CCC(=O)NCCN(C)C)c1C	13.0%	?	-3.6	?	?	-24.1%
CCc1ccc(NC(=O)CCc2nnc3n(C)c(=O)c4sccc4n23)cc1	.	.	.	.	-11.4%	?
CN(C)c1ccc(C(C(=O)NC2CCCCC2)N(Cc2ccco2)C(=O)c2snc(C(N)=O)c2N)cc1 (stereo unspecified)	?	8.4%	-71.8*	0.4%	?	9.2µM*
CCN1CCN(CC(=O)Nc2c(C(=O)OC)[nH]c3cccc(Cl)c23)CC1	12.2%	.	.	.	.	.
SMILES	ELG1 DNA repair	HT1080NT lethal	IL1B secr inh	HT1080 IDH1KD tx	DT40 TDP1 CPT	TDP1 cell noCPT
Cc1ccc(O)c(N=Cc2cccs2)c1	?	2.0%	-1.1	2.4%	23.1µM*	?
COc1ccc(-c2noc(-c3ccc(N4CCN(c5ccccc5)CC4)c([N+](=O)[O-])c3)n2)cc1	.	.	.	.	?	-11.2%
COc1ccccc1-c1nc(S(=O)(=O)c2ccccc2)c(N2CCCCC2)o1	0.7%	12.7%	-15.5	7.5%	?	?
C/C(=N\OCC(=O)Nc1c(C)cc(C)cc1C)c1ccc2c(c1)OCCO2	-10.5%	6.9%	7.5	9.9%	?	?
CCC(C(=O)NCCc1cc(OC)ccc1OC)n1nc(C)c2c(C)n(-c3ccccc3)nc2c1=O (stereo unspecified)	.	.	.	.	18.4µM*	?
CNCCCCOc1ccc(C(C)(C)C)cc1Cl	-4.8%	-23.3%	-55.4*	-1.5%	?	?
C/C(=N\NC(N)=S)C1(C)CCCCC1	-28.1%	11.8%	-2.0	12.8%	?	13µM*
Cc1cccc(CSc2ncc(CO)n2C)c1	26.9%	-6.7%	-19.7	-0.5%	-10.6%	?
Cn1c(CSCc2ccc(Cl)cc2)nnc1SCC(=O)Nc1nccs1	?	-13.8%	-2.0	-10.1%	?	?
Cc1cccnc1C(NC(=O)C1CCN(Cc2ccccc2)CC1)c1ccc(F)cc1 (stereo unspecified)	.	-36.9%	-14.5	-27.8%	?	?
